Reference: PubChem BioAssay (NCI)
This is part of a sample that, as a whole, favours compounds with a hit. Of some 83,000 tested, about 20% had one in any assay.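 Activity criterion: percent growth below 10, measured after cells in 96-well plates were exposed to a single compound concentration for 48 hours.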 Values without a mark were called inactive. Activity calls are given as the source filed them.

Assays:
Experiment in all cases: NCI-60 one-dose screen, 48 h (100 = growth as untreated, 0 = no growth, -100 = all killed)
Conditions in all cases: 10 µM unless noted
SR leukemia = tested on: SR leukemia
RPMI-8226 leukemia = tested on: RPMI-8226 leukemia
OVCAR-8 ovarian = tested on: OVCAR-8 ovarian
OVCAR-5 ovarian = tested on: OVCAR-5 ovarian
SK-OV-3 ovarian = tested on: SK-OV-3 ovarian
IGROV1 ovarian = tested on: IGROV1 ovarian
OVCAR-3 ovarian = tested on: OVCAR-3 ovarian
HS 578T breast = tested on: HS 578T breast
NCI/ADR-RES ovarian = tested on: NCI/ADR-RES ovarian
T-47D breast = tested on: T-47D breast
BT-549 breast = tested on: BT-549 breast
MDA-MB-435 melanoma = tested on: MDA-MB-435 melanoma
SW-620 colon = tested on: SW-620 colon
MCF7 breast = tested on: MCF7 breast
HCT-116 colon = tested on: HCT-116 colon
HCC-2998 colon = tested on: HCC-2998 colon
KM12 colon = tested on: KM12 colon

Row | Compound | growth (SR leukemia) | growth (RPMI-8226 leukemia) | growth (OVCAR-8 ovarian) | growth (OVCAR-5 ovarian) | growth (SK-OV-3 ovarian) | growth (IGROV1 ovarian) | growth (OVCAR-3 ovarian) | growth (HS 578T breast) | growth (NCI/ADR-RES ovarian) | growth (T-47D breast) | growth (BT-549 breast) | growth (MDA-MB-435 melanoma) | growth (SW-620 colon) | growth (MCF7 breast) | growth (HCT-116 colon) | growth (HCC-2998 colon) | growth (KM12 colon)
1 | C#CCNC(=O)CC[C@@H](C)[C@H]1CC[C@H]2[C@@H]3CC[C@@H]4CC(=O)CC[C@]4(C)[C@H]3CC[C@]12C | 24.9% [100 µM] | -32.9% [100 µM] (active) | -21.7% [100 µM] (active) | -45.4% [100 µM] (active) | 11.3% [100 µM] | -64% [100 µM] (active) | -72.6% [100 µM] (active) | -28.3% [100 µM] (active) | -28.7% [100 µM] (active) | 4.15% [100 µM] (active) | -60% [100 µM] (active) | -39.7% [100 µM] (active) | -58.2% [100 µM] (active) | -6.31% [100 µM] (active) | -1.19% [100 µM] (active) | 0.203% [100 µM] (active) | -26.6% [100 µM] (active)
2 | CC1(C)NCCC[C@]2(C)[C@H]3C=CC4=C5C[C@](C)(CO)CC[C@]5(C)CC[C@@]4(C)[C@]3(C)CC[C@@H]12 | -5.08% [100 µM] (active) | -43.8% [100 µM] (active) | -57.8% [100 µM] (active) | -98.7% [100 µM] (active) | -80.1% [100 µM] (active) | -84.5% [100 µM] (active) | -78.8% [100 µM] (active) | -46.8% [100 µM] (active) | -86.4% [100 µM] (active) | -63.9% [100 µM] (active) | -87.9% [100 µM] (active) | -95.6% [100 µM] (active) | -80.7% [100 µM] (active) | -70.7% [100 µM] (active) | -77.4% [100 µM] (active) | -78.8% [100 µM] (active) | -85.5% [100 µM] (active)
3 | Cc1nc(Cl)cc(N(c2cc(Cl)nc(C)n2)c2ncc(C(=O)Nc3c(C)cccc3Cl)s2)n1 | 86.9% | 50.8% | 63.1% | 38.5% | 39.8% | -22% (active) | 49.9% | -1.46% (active) | 59.3% | 23.5% | 93.3% | 71.8% | 96.6% | 53.3% | 19.1% | 80.7% | 79.7%
4 | NC(=O)c1cccc(-c2ccc(S(=O)(=O)Nc3ccc4c(c3)N(C(=O)C3CC3)CCC4)cc2)c1 | 50.5% | 43.7% | 57% | 64.8% | 38.2% | 37.1% | 15.8% | 17.9% | 104% | 26.1% | 96.7% | 1.89% (active) | 32.3% | 22.9% | 98.2% | 64.5% | 18.9%
5 | CCN(CC)c1ccc2cc(C(Nc3ccc(Cl)cc3)c3nnnn3C(C)(C)C)c(=O)oc2c1 (stereo unspecified) | 101% | 88.4% | 89.9% | 90.2% | 105% | 93.6% | 94.4% | 89.4% | 97.7% | 71.7% | 103% | 87.8% | 100% | 74.2% | 92% | 105% | 88.7%
6 | c1coc2occoc=2o1 | 114% | 100% | 107% | 101% | 99.6% | 109% | 103% | 104% | 107% | 98% | 104% | 102% | 110% | 104% | 109% | 108% | 106%
7 | CC1(C)CC[C@]2(C(=O)O)CC[C@]3(C)C(=CC[C@@H]4[C@@]5(C)C/C(=C/c6ccco6)C(=O)C(C)(C)[C@@H]5CC[C@]43C)[C@@H]2C1 | 21.7% [100 µM] | 0.316% [100 µM] (active) | 9.39% [100 µM] (active) | -64.2% [100 µM] (active) | 0.149% [100 µM] (active) | -38.7% [100 µM] (active) | -70% [100 µM] (active) | -5.24% [100 µM] (active) | -12.6% [100 µM] (active) | -0.554% [100 µM] (active) | -27.2% [100 µM] (active) | -70.6% [100 µM] (active) | -32.8% [100 µM] (active) | -8.44% [100 µM] (active) | -71.8% [100 µM] (active) | -58.1% [100 µM] (active) | -65.9% [100 µM] (active)
8 | C=C(C)[C@@H]1CC[C@]2(C(=O)NCCCCCCN(CCCN)CCCN)CC[C@]3(C)[C@H](CC[C@@H]4[C@@]5(C)CC[C@H](OCCCN)C(C)(C)[C@@H]5CC[C@]43C)[C@@H]12 | 18.4% [100 µM] | 29.3% [100 µM] | -28.3% [100 µM] (active) | 90.5% [100 µM] | 97.9% [100 µM] | 27.3% [100 µM] | 71.8% [100 µM] | 94.9% [100 µM] | 86.3% [100 µM] | 85.3% [100 µM] | 118% [100 µM] | 89.6% [100 µM] | 7.33% [100 µM] (active) | 14.5% [100 µM] | 12.6% [100 µM] | 77.1% [100 µM] | 31.5% [100 µM]
9 | C=C(C)[C@@H]1CC[C@]2(C)[C@H](CC[C@@H]3[C@@H]([C@@](C)(O)CCC=C(C)C)CC[C@]32C)[C@@]1(C)CCC(=O)N1CCN(C)CC1 | 7.02% [100 µM] (active) | -38.4% [100 µM] (active) | -65.6% [100 µM] (active) | -93.3% [100 µM] (active) | -83.4% [100 µM] (active) | -82.5% [100 µM] (active) | -85.9% [100 µM] (active) | -41.5% [100 µM] (active) | -87% [100 µM] (active) | -42.9% [100 µM] (active) | -84% [100 µM] (active) | -82.6% [100 µM] (active) | -75% [100 µM] (active) | -65.9% [100 µM] (active) | -85.7% [100 µM] (active) | -91.9% [100 µM] (active) | -83% [100 µM] (active)
10 | C=C(C)[C@@H]1CC[C@]2(C(=O)NCCNCCNC(=O)OC(C)(C)C)CC[C@]3(C)[C@H](CC[C@@H]4[C@@]5(C)CCC(=O)C(C)(C)[C@@H]5CC[C@]43C)[C@@H]12 | 52.4% [100 µM] | 22.2% [100 µM] | 44.4% [100 µM] | 60.4% [100 µM] | 49.8% [100 µM] | 34.7% [100 µM] | 32.3% [100 µM] | 37.8% [100 µM] | 52.2% [100 µM] | 28% [100 µM] | 54.2% [100 µM] | 36.8% [100 µM] | 28.8% [100 µM] | 22.2% [100 µM] | 17.5% [100 µM] | 60.5% [100 µM] | 34.3% [100 µM]
11 | CC1(C)CC[C@]23CC[C@]4(C)[C@H](CC[C@@H]5[C@@]6(C)C/C(=C/c7ccncc7)C(=O)C(C)(C)[C@@H]6CC[C@]54C)[C@H]2[C@H]1OC3=O | 93.5% [100 µM] | 41.1% [100 µM] | 51.9% [100 µM] | 111% [100 µM] | 47.7% [100 µM] | 70.1% [100 µM] | 85.2% [100 µM] | -3.34% [100 µM] (active) | 64.4% [100 µM] | 62.6% [100 µM] | 52.4% [100 µM] | 78.7% [100 µM] | 80.8% [100 µM] | 70.1% [100 µM] | 47.9% [100 µM] | 78.2% [100 µM] | 81.3% [100 µM]
12 | CC1(C)CC[C@]2(C(N)=O)CC[C@]3(C)C(=CC[C@@H]4[C@@]5(C)C/C(=C/c6ccncc6)C(=O)C(C)(C)[C@@H]5CC[C@]43C)[C@@H]2C1 | 2.61% [100 µM] (active) | -29.1% [100 µM] (active) | -28.6% [100 µM] (active) | -81.9% [100 µM] (active) | -45.7% [100 µM] (active) | -72.3% [100 µM] (active) | -69.5% [100 µM] (active) | -22.1% [100 µM] (active) | -48% [100 µM] (active) | -24.8% [100 µM] (active) | -24.9% [100 µM] (active) | -56.3% [100 µM] (active) | -32.1% [100 µM] (active) | -36.6% [100 µM] (active) | -22.7% [100 µM] (active) | -50.4% [100 µM] (active) | -52.3% [100 µM] (active)
13 | O=C(Nc1cccnc1)c1ccc2ccc3ccc(C(=O)Nc4cccnc4)nc3c2n1 | 42.6% | 18.7% | 22.6% | 36.9% | 47.6% | 15.4% | 23.3% | 46.4% | 79.8% | 37.2% | 34.7% | 24.9% | 11% | 28.9% | 4.76% (active) | 3.41% (active) | 5.81% (active)
